In PubChem BioAssay:
Activity calls are given as the source filed them.

Assays:
[1] = small molecules captured by biotinylated probe aFSTL3 – biochemical, small-molecule microarray, fluorescence 635/667, stem cell growth factor project, primary screen (AID 1064); conditions: higher = more signal;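 note: measures binding of the biotinylated anti-FSTL3 antibody to printed compounds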
[2] = binders from COS7 lysate, DM2A8 probe, primary screen, torsin A project, cell lysate, small-molecule microarray, fluorescence 635/667 (AID 1065); conditions: higher = more signal, COS7 lysate expressing mutant human TOR1A
[3] = small molecules captured by biotinylated probe aFGF2 – biochemical, small-molecule microarray, fluorescence 635/667, stem cell growth factor project, primary screen (AID 1067); conditions: higher = more signal;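 note: measures binding of biotinylated aFGF2 protein to printed compounds on slides; z-score merges feature fluorescence and signal-to-noise across triplicate slides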
[4] = small molecules captured by biotinylated probe aFGF10 – biochemical, small-molecule microarray, fluorescence 635/667, stem cell growth factor project, primary screen (AID 1071); conditions: higher = more signal;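 note: score merges 667 nm spot intensity and signal to noise from triplicate slides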
[5] = target: Neurogenic locus notch homolog protein 2 (Homo sapiens) (UniProt Q04721); assay: small molecules binding Notch2 protein – biochemical, small-molecule microarray, 635 nm fluorescence, stem cell growth factors, primary screen (AID 1073); conditions: higher = more signal
Neurogenic locus notch homolog protein 2 (Homo sapiens), sequence (Q04721 whole entry, looked up, canonical isoform): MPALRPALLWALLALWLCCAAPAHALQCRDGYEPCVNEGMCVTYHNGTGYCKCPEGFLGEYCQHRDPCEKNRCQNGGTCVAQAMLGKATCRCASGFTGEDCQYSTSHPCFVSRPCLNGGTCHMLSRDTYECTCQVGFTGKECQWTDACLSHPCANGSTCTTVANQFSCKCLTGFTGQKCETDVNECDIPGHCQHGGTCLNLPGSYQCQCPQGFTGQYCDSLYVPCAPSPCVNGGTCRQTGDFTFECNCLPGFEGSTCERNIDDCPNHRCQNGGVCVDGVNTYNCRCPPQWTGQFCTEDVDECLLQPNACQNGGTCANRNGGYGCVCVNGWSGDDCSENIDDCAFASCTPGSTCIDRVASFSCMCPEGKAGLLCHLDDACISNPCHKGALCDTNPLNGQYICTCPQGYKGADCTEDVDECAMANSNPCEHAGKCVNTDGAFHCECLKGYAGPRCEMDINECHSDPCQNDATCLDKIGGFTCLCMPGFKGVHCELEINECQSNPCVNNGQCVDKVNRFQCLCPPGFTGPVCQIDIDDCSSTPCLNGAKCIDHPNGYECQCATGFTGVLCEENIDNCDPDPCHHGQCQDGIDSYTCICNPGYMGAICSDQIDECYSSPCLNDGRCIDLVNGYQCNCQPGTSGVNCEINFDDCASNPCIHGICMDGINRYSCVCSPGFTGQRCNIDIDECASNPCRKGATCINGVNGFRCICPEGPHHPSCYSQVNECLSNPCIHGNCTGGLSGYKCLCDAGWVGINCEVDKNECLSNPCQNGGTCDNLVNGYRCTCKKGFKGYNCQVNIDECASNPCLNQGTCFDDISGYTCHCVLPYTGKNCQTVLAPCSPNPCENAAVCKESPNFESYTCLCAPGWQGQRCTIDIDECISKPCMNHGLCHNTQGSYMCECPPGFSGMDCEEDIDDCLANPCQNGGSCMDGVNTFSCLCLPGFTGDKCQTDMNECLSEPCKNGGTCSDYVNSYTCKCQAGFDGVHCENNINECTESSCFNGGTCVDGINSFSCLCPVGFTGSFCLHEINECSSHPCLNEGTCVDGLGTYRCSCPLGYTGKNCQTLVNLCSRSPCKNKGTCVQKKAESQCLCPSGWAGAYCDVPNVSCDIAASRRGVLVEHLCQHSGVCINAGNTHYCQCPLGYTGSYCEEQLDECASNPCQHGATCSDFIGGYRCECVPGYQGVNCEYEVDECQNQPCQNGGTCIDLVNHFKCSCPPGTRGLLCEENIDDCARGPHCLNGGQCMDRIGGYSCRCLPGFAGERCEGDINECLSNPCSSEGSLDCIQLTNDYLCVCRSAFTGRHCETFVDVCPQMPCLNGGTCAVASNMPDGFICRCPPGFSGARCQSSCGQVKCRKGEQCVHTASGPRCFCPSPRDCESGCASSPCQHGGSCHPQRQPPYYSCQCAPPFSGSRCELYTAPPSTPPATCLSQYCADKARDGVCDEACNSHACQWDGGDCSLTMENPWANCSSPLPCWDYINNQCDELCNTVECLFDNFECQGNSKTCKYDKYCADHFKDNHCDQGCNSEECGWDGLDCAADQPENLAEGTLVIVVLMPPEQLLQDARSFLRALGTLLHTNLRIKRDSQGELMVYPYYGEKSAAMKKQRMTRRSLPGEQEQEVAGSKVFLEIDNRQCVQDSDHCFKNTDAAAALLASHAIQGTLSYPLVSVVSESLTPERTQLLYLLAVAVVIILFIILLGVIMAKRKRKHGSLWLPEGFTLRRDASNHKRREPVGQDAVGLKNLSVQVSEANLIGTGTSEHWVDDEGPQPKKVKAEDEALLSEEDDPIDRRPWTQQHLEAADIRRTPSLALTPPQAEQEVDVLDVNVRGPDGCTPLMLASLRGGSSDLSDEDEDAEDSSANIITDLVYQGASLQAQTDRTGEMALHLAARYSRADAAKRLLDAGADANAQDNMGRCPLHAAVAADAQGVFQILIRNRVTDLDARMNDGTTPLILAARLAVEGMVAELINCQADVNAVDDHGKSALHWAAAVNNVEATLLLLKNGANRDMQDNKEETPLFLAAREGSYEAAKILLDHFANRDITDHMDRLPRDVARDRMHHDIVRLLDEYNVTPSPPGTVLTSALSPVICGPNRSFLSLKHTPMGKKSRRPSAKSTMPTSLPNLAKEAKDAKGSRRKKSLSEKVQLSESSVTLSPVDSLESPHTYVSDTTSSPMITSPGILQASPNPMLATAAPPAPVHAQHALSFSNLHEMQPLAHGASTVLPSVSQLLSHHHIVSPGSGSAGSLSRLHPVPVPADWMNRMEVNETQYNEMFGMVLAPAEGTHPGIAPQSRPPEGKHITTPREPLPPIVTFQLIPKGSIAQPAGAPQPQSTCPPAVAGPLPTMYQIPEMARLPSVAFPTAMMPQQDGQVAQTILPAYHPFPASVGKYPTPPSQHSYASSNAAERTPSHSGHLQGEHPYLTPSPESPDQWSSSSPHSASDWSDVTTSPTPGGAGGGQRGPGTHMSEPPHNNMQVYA

[6] = target: Pro-neuregulin-1, membrane-bound isoform (Homo sapiens) (UniProt Q02297); assay: small molecules binding neuregulin-1 protein – biochemical, small-molecule microarray, fluorescence 635/667, psychiatric disease protein project, primary screen (AID 1075); conditions: NRG1 binding, 635 nm fluorescence, higher = more signal;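 note: score combines 667 nm spot fluorescence with signal to noise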
Pro-neuregulin-1, membrane-bound isoform (Homo sapiens), sequence (Q02297 whole entry, looked up, the tested form may be a part, canonical isoform): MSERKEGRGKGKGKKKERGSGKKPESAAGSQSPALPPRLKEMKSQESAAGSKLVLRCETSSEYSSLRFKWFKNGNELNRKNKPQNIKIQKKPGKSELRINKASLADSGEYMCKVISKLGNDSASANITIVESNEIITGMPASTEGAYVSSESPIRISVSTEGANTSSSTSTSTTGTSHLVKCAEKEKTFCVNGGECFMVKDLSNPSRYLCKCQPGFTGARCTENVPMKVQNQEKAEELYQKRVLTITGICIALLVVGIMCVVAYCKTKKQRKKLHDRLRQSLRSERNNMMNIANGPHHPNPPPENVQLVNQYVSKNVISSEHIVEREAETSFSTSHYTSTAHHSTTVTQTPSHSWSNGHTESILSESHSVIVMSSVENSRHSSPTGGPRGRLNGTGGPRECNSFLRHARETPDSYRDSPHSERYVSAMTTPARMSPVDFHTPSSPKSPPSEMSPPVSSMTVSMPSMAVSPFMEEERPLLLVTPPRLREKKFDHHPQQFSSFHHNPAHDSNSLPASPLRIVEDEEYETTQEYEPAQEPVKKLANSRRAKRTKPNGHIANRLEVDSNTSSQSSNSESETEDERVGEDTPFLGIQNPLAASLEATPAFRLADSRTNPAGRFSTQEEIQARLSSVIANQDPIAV

[7] = system: Neuregulin-1 EGF-like domain; assay: small molecules binding NRG1 EGF domain – biochemical, small-molecule microarray, 635 nm fluorescence, primary screen (AID 1081); conditions: higher = more signal;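 note: binding of the protein to compounds printed on small-molecule microarray slides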
[8] = FRG1 expression reporter modulators in myotubes – cell-based, C2C12 myotubes, firefly/Renilla luciferase, luminescence, FRG1 inhibition for FSHD, primary screen (AID 1084); conditions: FRG1 promoter luciferase, higher = more signal, called active from +8 up or from −8 down
[9] = small molecules captured by biotinylated probe aFST – biochemical, small-molecule microarray, fluorescence 635/667, stem cell growth factor project, primary screen (AID 1086); conditions: higher = more signal;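 note: score merges 667 nm fluorescence with signal-to-noise of each printed compound spot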
[10] = binders of probe aHhip on microarray, primary screen, stem cell growth factor project, biochemical, small-molecule microarray, fluorescence 635/667 (AID 1087); conditions: higher = more signal;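 note: score merges spot fluorescence at 667nm with spot signal to noise ratio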

| Compound | composite z-score [1] | composite z-score [2] | composite z-score [3] | composite z-score [4] | composite z-score [5] | composite z-score [6] | composite z-score [7] | z-score [8] | composite z-score [9] | composite z-score [10] |
| --- | --- | --- | --- | --- | --- | --- | --- | --- | --- | --- |
| CC(CCN1CCCc2nc(C)c(C)cc21)=NOC(C)CN1CCCCc2nc(C)c(C)cc21 (stereo not given) | -0.213 | 0.854 | 0.0766 | 0.644 | 1.51 | 0.303 | 1.13 | 1.21 (inactive) | 1.09 | 0.815 |
| CCc1cc2c(nc1CC)CCN(CCC(C)=NOC[C@H]1O[C@H](c3ccccc3)C=C[C@@H]1Oc1ccc(OC)cc1)C2 | 0.0529 | 0.732 | -0.178 | -0.147 | -0.391 | 0.121 | 0.734 | 1.39 (inactive) | 0.0567 | 0.12 |
| Cc1cc2c(nc1C)CCCCN2CC(C)ON=C1[C@H]2CCn3c(=O)n(-c4ccccc4)c(=O)n3[C@H]2[C@H](O)[C@@H]2O[C@H]12 (stereo not given in full) | -0.455 | 0.288 | 0.0051 | 0.756 | 0.942 | -0.349 | 0.8 | -0.446 (inactive) | 0.557 | -0.0346 |
| O=c1n(-c2ccccc2)c(=O)n2n1CC[C@@H]1C(=NOCc3ccccc3)[C@H]3O[C@H]3[C@@H](O)[C@@H]12 | -0.489 | -0.285 | -0.0494 | 0.472 | -0.267 | -0.0644 | -0.338 | -0.354 (inactive) | -0.0869 | -0.284 |
| COC(=O)CC=C[C@@H](C)[C@@H](C=NO[C@@H](C)c1cc(-c2c(C)cc(C)cc2C)no1)NS(=O)(=O)c1ccc(C)cc1 | 1.38 | -0.498 | -0.144 | -1.29 | -1.06 | -0.647 | -0.631 | 0.295 (inactive) | -0.176 | -0.236 |
| CC(C)CON=C1[C@H]2CCn3c(=O)n(Cc4cc5c(cc4Cl)OCO5)c(=O)n3[C@H]2[C@H](O)[C@@H]2O[C@H]12 | -0.293 | 0.493 | -0.079 | 0.258 | 0.394 | 0.142 | 0.497 | 0.354 (inactive) | 0.0082 | 0.235 |
| CO[C@H]1COC(=O)[C@@H]2CCCN2C(=O)CC=C[C@@H](C)[C@H](OC)COC(=O)[C@@H](OCc2ccccc2)C=C[C@@H]1C | -0.466 | 1.29 | -0.175 | -0.477 | -0.624 | -0.233 | 0.269 | -0.0576 (inactive) | 0.317 | 0.176 |
| CO[C@@H]1COC(=O)[C@H](CCSC)NC(=O)CC=C[C@@H](C)COC(=O)CCC[C@H]1C | -0.994 | 2.94 | -0.167 | 0.114 | -0.559 | -1.28 | 1.15 | 0.0651 (inactive) | 1.41 | -0.161 |
| COc1cccc([C@H]2Oc3ccc(OC)cc3C(=NOC[C@@H](C)[C@H](OCc3ccccc3)C(C)C)[C@@H]2O)c1 | -0.108 | 0.435 | -0.004 | 0.431 | 0.203 | -0.201 | 0.686 | 3.29 (inactive) | 1.33 | 0.0274 |
| CO[C@H]1COC(=O)CC=C[C@@H](C)[C@H](NS(=O)(=O)c2ccc(C)cc2)COC(=O)CCC[C@@H]1C | -0.366 | 0.906 | -0.154 | 0.21 | 0.18 | -0.25 | 0.185 | 0.408 (inactive) | -0.225 | -0.635 |
| CC(C)[C@@H](OCc1ccccc1)[C@H](C)C=NOC[C@@H](O)COCc1ccco1 | -0.457 | 0.84 | -0.251 | -0.416 | -1.08 | -0.417 | -0.569 | 0.887 (inactive) | -1.53 | -0.302 |
| Cc1cc2c(nc1C)CCCCN2CC(C)ON=C[C@@H](C)[C@H](OCc1ccccc1)C(C)C (stereo not given in full) | -0.0674 | -0.777 | -0.307 | -1.05 | -1.38 | -0.317 | -0.366 | -0.154 (inactive) | -0.514 | -0.0994 |
| CO[C@H]1COC(=O)[C@H](C)NC(=O)CC=C[C@@H](C)[C@H](OC)COC(=O)[C@@H](OCc2ccccc2)C=C[C@@H]1C | -0.628 | 0.996 | -0.0877 | -0.299 | -0.542 | -0.954 | -1.45 | -0.0754 (inactive) | 0.0521 | -0.0994 |
| COCCNC(=O)OCC1CCCC2(CC(OC(=O)NCc3ccc4c(c3)OCO4)CC(CCC(=O)N[C@@H](C)C(=O)OC)O2)O1 (stereo not given in full) | -0.463 | 0.362 | -0.116 | 0.387 | 1.05 | 0.191 | 0.699 | 0.502 (inactive) | 0.171 | -0.0994 |
| CC(C)CON=C1C[C@@H](O)[C@@H](O)[C@@H]2[C@@H]3C(=O)N(c4ccc(F)cc4F)C(=O)[C@@H]3CC[C@H]12 | -0.337 | 1.29 | -0.214 | 0.269 | 0.737 | 0.668 | 1.23 | -0.858 (inactive) | 0.803 | 0.111 |
| CC(C)=CCCC(C)=CCON=C1C[C@@H](O)[C@@H](O)[C@@H]2[C@@H]3C(=O)N(c4cccc(Oc5ccccc5)c4)C(=O)[C@@H]3CC[C@@H]12 | -0.473 | -0.314 | -0.0962 | 0.341 | 0.521 | 0.938 | 0.972 | 0.508 (inactive) | 0.34 | -0.0994 |
| C[C@@H](c1ccccc1)N1C(=O)[C@H]2[C@H]3[C@H](O)[C@H](O)CC(=NOCc4ccccc4)[C@H]3CC[C@H]2C1=O | -0.393 | 0.0852 | -0.0667 | 0.0945 | 0.39 | 0.381 | 1.22 | -0.405 (inactive) | 0.317 | -0.0383 |

| Compound | composite z-score [1] | composite z-score [2] | composite z-score [3] | composite z-score [4] | composite z-score [5] | composite z-score [6] | composite z-score [7] | z-score [8] | composite z-score [9] | composite z-score [10] |
| --- | --- | --- | --- | --- | --- | --- | --- | --- | --- | --- |
| CC(CCN1CCCCc2nc(C)c(C)cc21)=NO[C@H](C)c1cn([C@H](CO)Cc2ccccc2)nn1 | -0.476 | 0.736 | -0.0894 | 0.205 | -0.248 | -0.0339 | 0.362 | 2.09 (inactive) | 0.627 | -0.0237 |
| CCCCC#C[C@@H]1C=C[C@H](Oc2ccc(C(=O)OC)cc2)[C@@H](COC(=O)OCC)O1 | -0.367 | 0.956 | -0.0874 | 0.495 | 0.65 | 0.338 | 0.733 | -2.03 (inactive) | 0.153 | 0.178 |
| CO[C@H]1COC(=O)[C@@H](C)COC(=O)[C@H](COCc2ccccc2)NC(=O)CC=C[C@H]1C | -0.325 | 1.45 | -0.156 | -0.607 | -1.58 | -1.19 | -1.43 | -0.335 (inactive) | 0.1 | -0.0672 |
| CO[C@H]1COC(=O)CC=C[C@H](C)[C@@H](OC)COC(=O)[C@@H](C)NC(=O)CC=C[C@@H]1C | -0.548 | 1.9 | -0.177 | 0.0365 | -0.411 | -0.255 | 0.515 | 0.447 (inactive) | -0.251 | -0.196 |
| C=CC[C@@H]1C=C[C@H](ON=C2[C@H]3CCn4c(=O)n(-c5ccccc5)c(=O)n4[C@H]3[C@H](O)[C@@H]3O[C@H]23)[C@@H](CO)O1 | -0.356 | 0.189 | -0.065 | 0.274 | 0.502 | 0.19 | 0.0586 | -0.299 (inactive) | 0.0716 | 0.104 |
| O=C(NN=C1C[C@@H](O)[C@@H](O)[C@@H]2[C@@H]3C(=O)N(C[C@@H]4CCCO4)C(=O)[C@@H]3CC[C@H]12)OCc1ccccc1 | 0.0589 | 0.349 | -0.118 | -0.0255 | -0.248 | -0.117 | -0.637 | -0.361 (inactive) | 0.556 | -0.0994 |
| COC(=O)CC=C[C@@H](C)[C@@H](C=NO[C@H](C)c1cn([C@H](CO)Cc2ccccc2)nn1)OC | -0.42 | 0.44 | -0.0867 | 0.257 | -0.0484 | -0.0545 | 0.516 | 0.0621 (inactive) | 0.0782 | 0.189 |
| O=C1CCCC=C1C(CCc1ccccc1)OC(=O)c1ccc(Br)cc1 (stereo not given) | -0.351 | 0.0329 | -0.0841 | 0.335 | 0.047 | -0.532 | -0.529 | 3.31 (inactive) | -0.205 | -0.137 |
| CO[C@@H]1C=CCC(=O)N2CCC[C@H]2C(=O)OC[C@@H](C)C(=O)OC[C@H]1C | -0.605 | 1.7 | -0.159 | 0.492 | 0.156 | -0.582 | 0.477 | -1.15 (inactive) | 0.274 | 0.238 |
| CCOC(=O)[C@H](CC(C)C)NC(=O)CCC1CC(OC(=O)NCc2ccc3c(c2)OCO3)CC2(CCCC(COC(=O)NCC3CCCCC3)O2)O1 (stereo not given in full) | -0.203 | 1.06 | -0.11 | 0.443 | 0.6 | 0.292 | 1.02 | 0.807 (inactive) | 0.293 | -0.255 |
| CO[C@H]1COC(=O)[C@@H](Cc2ccccc2)NC(=O)[C@@H](C)COC(=O)CCC[C@@H]1C | -0.388 | 0.433 | -0.0319 | 0.286 | 0.106 | -0.203 | -0.361 | -0.224 (inactive) | 0.23 | -0.0391 |
| CC(C)(C)N1C(=O)[C@H]2[C@H]3[C@H](O)[C@H](O)CC(=O)[C@@H]3CC[C@H]2C1=O | 1.64 | 0.0227 | -0.156 | 0.673 | 0.259 | -0.404 | 0.304 | -0.255 (inactive) | 0.723 | -0.0645 |
| CCc1cc2c(nc1CC)CCN(CCC(C)=NO[C@H](C)c1cn([C@H](CO)Cc3ccccc3)nn1)C2 | 0.111 | 0.985 | -0.0154 | 0.0116 | -0.0913 | 0.107 | 0.595 | 0.834 (inactive) | -0.129 | -0.249 |
| COc1cc(O)c(C(=O)C=Cc2ccc3c(c2)OCO3)c(OC)c1 | -0.132 | 0.0414 | 0.0198 | 0.2 | -0.877 | -0.288 | -0.927 | -0.984 (inactive) | -0.155 | 0.0238 |
| COC(=O)CC=C[C@@H](C)[C@@H](C=NOCC[C@@H]1C=C[C@H](OC(C)=O)[C@@H](COC(C)=O)O1)NS(=O)(=O)c1ccc(C)cc1 | -0.186 | 1.86 | -0.129 | -0.371 | -0.134 | -0.512 | -0.123 | 0.0469 (inactive) | 0.153 | -0.0296 |
| O=c1n(Cc2cc3c(cc2Cl)OCO3)c(=O)n2n1CC[C@@H]1C(=NOC[C@@H](O)COCc3ccco3)[C@H]3O[C@H]3[C@@H](O)[C@@H]12 | -0.247 | 0.28 | -0.0878 | 0.217 | 0.169 | -0.112 | 0.0421 | 0.0388 (inactive) | -0.142 | 0.0398 |
